# According to PubChem BioAssay AID504834 (National Center for Advancing Translational Sciences (NCATS), 2011):
# In all, about 320,000 compounds went through this assay and about 22,000 (6.9%) were called active. Roughly 27% stayed inconclusive and do not appear here. Only a selection was taken, and actives are over-represented in it overall. A number with no mark means an inactive call. The call rests on the fitted dose curve; in most records, active means well fitted inhibition curve with a large enough effect; inconclusive means small, poorly fitted or top-dose-only effect, or another doubt; inactive means no such curve, though single readings can be large or run the other way.
# Experiment: Primary qHTS for delayed death inhibitors of the malarial parasite plastid, 96 hour incubation
# Details: P. falciparum luciferase reporter growth; series mostly up to 28.7 µM; activity change, negative = inhibition: at the top concentration
# Method in brief: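 Plates of compound plus infected erythrocytes (2% hematocrit, 0.05% parasitemia final) incubate 96 hours, 37 C, 5% CO2. Detection reagent added; reduced luminescence from the parasites' luciferase reporter flags inhibition.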
# On the % scale 0 is the no-effect control and ±100 the full control effect; potency means the concentration at half of the fitted maximal effect.
SMILES,"activity change, negative = inhibition",Potency
CC(=O)c1ccccc1OCc1ccc(C(=O)c2ccccc2)cc1,-97.2%,
C/C(=N/Nc1ccc(Cl)cc1)c1cnnc(-c2ccccc2)n1,,0.522 µM (active)
O=C(CNS(=O)(=O)c1ccc2ccccc2c1)Nc1ccc(F)c(F)c1F,12.1%,
CCN1CCC2(CCN(Cc3cn[nH]c3-c3ccc(OC)c(F)c3)C2)C1 (configuration not stated),,10.4 µM (active)
Cn1c(=O)c2c(nc(N3CCCCCC3)n2CC(=O)c2ccc(Br)cc2)n(C)c1=O,23.4%,
Cc1cc(C)n(CCC(=O)N2CCN(S(=O)(=O)c3ccc(C)c(C)c3)CC2)n1,-4.33%,
O=C(CCCC(=O)N1CCN(c2cccc(Cl)c2)CC1)c1ccccc1,4.4%,
CCN1CCN(Cc2c(O)ccc3c(=O)c(-c4ccc(OC)c(OC)c4)c(C(F)(F)F)oc23)CC1,90%,
O=C(c1ccc(Cn2cc([N+](=O)[O-])cn2)o1)N1CCCC1,3.18%,
COc1ccc(N(CC(=O)Nc2cccc3ccccc23)S(C)(=O)=O)c(OC)c1,-37.1%,
COc1cccc(C(=O)CC(=O)C(=O)Nc2ccc([N+](=O)[O-])cc2C)c1,7.8%,
CCOC(=O)c1c(NC(=S)Nc2ccccc2C)sc2c1CCC2,-22.4%,
COc1ccc(CCNc2nc(C)cc(C)n2)cc1OC,0%,
COc1ccc(Cl)cc1NC(=O)CN(C)CC(=O)Nc1ccc2c(c1)OCO2,-0.297%,
CC1=NN(C(N)=S)C(=O)C1N=Nc1cc(Cl)ccc1Cl (configuration not stated),16.9%,
O=C(COC(=O)c1ccc(Cl)nc1)NCc1cccs1,,2.33 µM (active)
COc1cc(/C=C(\C#N)c2nc3ccccc3[nH]2)ccc1O,2.89%,
O=C(NCc1ccco1)C1CCCN(S(=O)(=O)c2cccc3nonc23)C1 (configuration not stated),22%,
Cc1ccc(NC(=O)CN(C)C(=O)Cn2nnc(-c3ccccc3)n2)cc1,28%,
Cc1cc([N+](=O)[O-])ccc1NC(=O)c1ccc(NC(=O)C(C)C)cc1,18% [at 5.75 µM],
CCOC(=O)N1CCN(CCC(=O)Nc2ccccc2)CC1,-13.3%,
COc1ccc2c(c1)c(C(=O)N/N=C/c1cccs1)c(C)n2C,-10.9%,
COc1ccccc1NC(=O)COC(=O)COc1ccccc1F,2.96%,
Cc1ccc(S(=O)(=O)Oc2ccc(/C=N/NC(=O)c3ccncc3)cc2)cc1,40.8%,
Cc1cc(-c2ccc(/C=N/n3cnnc3)o2)c([N+](=O)[O-])cc1C,7.32%,
Cc1cc2c(cc1S(=O)(=O)CCC(=O)NCc1ccccc1)OCC(=O)N2,3.56%,

SMILES,"activity change, negative = inhibition",Potency
O=C(Nc1nnc(C2CC2)s1)c1ccccn1,,10.4 µM (active)
Cc1ccc(Cl)c(NC(=O)CN2CCN(C=O)CC2)c1,23.5%,
O=C(Cc1ccccc1)N1N=C(c2ccncc2)CC1(O)C(F)(F)F (configuration not stated),,13.1 µM (active)
Fc1ccc(/C=N/Nc2nc(-c3cccnc3)nc3ccccc23)cc1,0%,
C=CCn1c(Oc2ccc(C(=O)OC)cc2)nc2c1c(=O)n(C)c(=O)n2C,,5.86 µM (active)
O=C(NCCS(=O)(=O)NCc1ccc(Cl)cc1)c1ccccc1,46.1%,
C#Cc1ccc([C@@H]2C=C(C(=O)O)O[C@H](OCCCCO)C2)cc1,60.2%,
CC(NS(=O)(=O)c1ccccc1)c1n[nH]c(=S)n1-c1ccccc1 (configuration not stated),-8.92%,
O=c1c2ccccc2nnn1CSc1nnnn1-c1ccccc1,46%,
Cc1ccc(C)c(NC(=O)C(c2ccccc2)N2CCN(CC(=O)NC3CC3)CC2)c1 (configuration not stated),,14.7 µM (active)
O=C(COc1ccc2ccc(=O)oc2c1)NCC(O)c1ccccc1 (configuration not stated),-26.5%,
Cc1ccccc1N1CC(C(=O)Nc2ccc(S(=O)(=O)N3CCCC3)cc2)CC1=O (configuration not stated),9.93%,
COc1ccccc1CNS(=O)(=O)c1c(C)[nH]c(C)c1C(=O)N1CCCCC1,12.7%,
CCNC(=O)c1cccc(NC(=O)C2CC(=O)N(CCc3ccccc3)C2)c1 (configuration not stated),9.08%,
Cn1c(SCC(=O)Nc2ccc(N3CCOCC3)cc2)nnc1C(F)(F)F,-8.65%,
COc1ccc(C)cc1S(=O)(=O)N(CC(=O)Nc1cccc([N+](=O)[O-])c1)c1ccc(C)cc1,,11.7 µM (active)
CCc1cccc(NC(=O)COC(=O)C2CCN(c3ccc(C(F)(F)F)cn3)CC2)c1,0%,
C=CCn1c(SCn2nnc3ccccc3c2=O)nnc1-c1ccc(Cl)cc1,,11.7 µM (active)
CCOc1ccc(N(CC(=O)NCCc2ccc(OC)cc2)S(C)(=O)=O)cc1,22.2%,
Cc1ccc(CNS(=O)(=O)c2ccc3c(c2)N(C)CCO3)cc1,-0.724%,
Cn1c(=NC(=O)CSCC(=O)N2CCOCC2)sc2ccccc21,8.65%,
CC(C)(C)c1ccc(CN2C(=O)CN=C(c3ccccc3)c3ccccc32)cc1,,1.31 µM (active)
CCCCN(C(=O)c1nn(C)c(=O)c2ccccc12)c1c(N)n(CCC)c(=O)[nH]c1=O,14.7%,
COc1ccc(CNc2ncnc3ccccc23)cc1,-3.8%,
CC(C)C(=O)Nc1oc(-c2ccccc2)cc1C#N,,2.08 µM (active)
O=C(OCCN=C1NS(=O)(=O)c2ccccc21)c1cccc([N+](=O)[O-])c1,48.1%,
